{"source": "PubChem BioAssay AID1220", "about": "(Sanford-Burnham Center for Chemical Genomics, 2008)", "note": "The whole screen tested about 190,000 compounds, of which about 1,300 (0.68%) were called active. Cut-off read from the data, not from the text of the source: active = inhibition above about 50%; inactive = the rest. Shown is part of a subset that was picked to be rich in actives."}
{"target": "Mannose-6-phosphate isomerase (Homo sapiens) (UniProt P34949)", "sequence (P34949 whole entry, looked up)": "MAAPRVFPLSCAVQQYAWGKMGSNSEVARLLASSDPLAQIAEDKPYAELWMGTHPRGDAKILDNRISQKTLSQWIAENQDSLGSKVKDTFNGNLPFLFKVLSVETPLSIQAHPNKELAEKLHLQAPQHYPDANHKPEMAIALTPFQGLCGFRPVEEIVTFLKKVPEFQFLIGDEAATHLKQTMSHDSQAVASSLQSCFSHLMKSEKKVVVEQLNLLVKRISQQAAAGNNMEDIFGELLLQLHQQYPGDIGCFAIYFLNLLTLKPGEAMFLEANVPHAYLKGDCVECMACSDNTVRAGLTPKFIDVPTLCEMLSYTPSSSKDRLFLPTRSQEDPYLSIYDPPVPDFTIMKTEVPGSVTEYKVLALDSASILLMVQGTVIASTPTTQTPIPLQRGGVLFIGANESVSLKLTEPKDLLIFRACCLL", "experiment": "MPI inhibition at elevated mannose 6-phosphate – biochemical, fluorescence intensity, high mannose 6-phosphate, primary screen (AID 1220)", "conditions": "recombinant PMI enzyme, coupled fluorescence intensity; at 20 µM; stronger effect = higher value"}
{"smiles": "CCCCCN1C=CC(=C2C(=O)c3ccccc3C2=O)C=C1", "inhibition": "-2.8% (inactive)"}
{"smiles": "Cc1occc1C(=O)NNC(=S)NCc1ccc(Cl)cc1", "inhibition": "-4.2% (inactive)"}
{"smiles": "Nc1cc(Cl)ccc1N1CCCC1", "inhibition": "36.3% (inactive)"}
{"smiles": "CCOC(=O)c1nc(N)c(=O)n(-c2ccc(C)cc2)n1", "inhibition": "-8.9% (inactive)"}
{"smiles": "CCOc1cc(/C=C2\\C(=O)N(Cc3ccc(C)cc3)C(C)=C2C(=O)OC)ccc1O", "inhibition": "53.3% (active)"}
{"smiles": "COc1ccc(/C(=C/Nc2cccc(Br)c2)C(C)=O)cc1OC", "inhibition": "4.4% (inactive)"}
{"smiles": "O=C(c1cccc(Br)c1)N1CCN(S(=O)(=O)N2CCOCC2)CC1", "inhibition": "-0.4% (inactive)"}
{"smiles": "COc1ccc(N=CC2=C(O)c3ccccc3C2=O)cc1", "inhibition": "5.6% (inactive)"}
{"smiles": "Cc1ccc(S(=O)OCC(=O)Nc2cc(Cl)ccc2N2CCOCC2)cc1", "note": "(centres undefined)", "inhibition": "52% (active)"}
{"smiles": "COc1ccc(CNc2oc(Cc3cccc4ccccc34)nc2C#N)cc1", "inhibition": "9.4% (inactive)"}
{"smiles": "S=C(c1ccc2c(c1)OCO2)N1CCCCCC1", "inhibition": "3.6% (inactive)"}
{"smiles": "CC(C)OCCCNc1ncc2c(n1)CC(c1cccs1)CC2=O", "note": "(centres undefined)", "inhibition": "61.9% (active)"}
{"smiles": "Cc1cc(NC(c2cccnc2)c2ccc3cccnc3c2O)no1", "note": "(centres undefined)", "inhibition": "40.3% (inactive)"}
{"smiles": "S=C(c1ccc(-c2ccc(Cl)c(Cl)c2)o1)N1CCOCC1", "inhibition": "-7.4% (inactive)"}
{"smiles": "O=C(O)C1CCCCC1C(=O)Nc1ccccc1Cl", "note": "(centres undefined)", "inhibition": "-0.8% (inactive)"}
{"smiles": "COc1ccc(NC(=O)c2ccco2)cc1NC(=O)c1ccco1", "inhibition": "4.5% (inactive)"}
{"smiles": "CCOC(=O)C1CCN(C(=O)CSc2nccc(C)n2)CC1", "inhibition": "-8.5% (inactive)"}
{"smiles": "CCN(c1ccccc1)S(=O)(=O)c1ccc(Cl)c(NC(=O)COC(=O)C2CC2C)c1", "note": "(centres undefined)", "inhibition": "6.5% (inactive)"}
{"smiles": "C=CCn1c(C)cc(C)c(C#N)c1=O", "inhibition": "-6.4% (inactive)"}
{"smiles": "CC1CCN(S(=O)(=O)c2ccc3c(c2)oc(=O)n3CC(=O)N2CCc3ccccc3C2)CC1", "inhibition": "-7.5% (inactive)"}
{"smiles": "Cc1cnc(C(=O)N2CCCC(C(=O)c3ccc(C(C)(C)C)cc3)C2)cn1", "note": "(centres undefined)", "inhibition": "5.6% (inactive)"}
{"smiles": "COc1ccc(/C=N/NC(=O)c2cc(C)n(-c3ccccc3)c2C)cc1OC", "inhibition": "9.5% (inactive)"}
{"smiles": "CC(=O)c1ccc(NC(=S)N2CCN(c3cccc(Cl)c3)CC2)cc1", "inhibition": "-8.9% (inactive)"}
{"smiles": "CCOC(=O)C(NC(=O)NC1CCCCC1)(c1ccccc1)C(F)(F)F", "note": "(centres undefined)", "inhibition": "-5.1% (inactive)"}
{"smiles": "Cc1ccc(NC2=C/C(=N/S(=O)(=O)c3cccs3)c3ccccc3C2=O)cc1", "inhibition": "47.9% (inactive)"}
{"smiles": "CCOc1cccc(C=Nc2cc(C)cc(C)c2O)c1O", "inhibition": "7% (inactive)"}
{"smiles": "O=C(Nc1ccc2c(c1)CCC2)c1ccccc1F", "inhibition": "-3.5% (inactive)"}
{"smiles": "CC(=O)c1ccc(N2CCN(CC(=O)N(CC(C)C)c3c(N)n(CC(C)C)c(=O)[nH]c3=O)CC2)cc1", "inhibition": "-0.1% (inactive)"}
{"smiles": "COCc1c(C(=O)N/N=C(/C)c2ccccc2)nnn1-c1nonc1N", "inhibition": "6.3% (inactive)"}
{"smiles": "c1ccc2c(c1)nc1sccn12", "inhibition": "-4.9% (inactive)"}
{"smiles": "CCN1CCN(c2cc(C)c3cc(NC(=S)N4CCOCC4)ccc3n2)CC1", "inhibition": "13.3% (inactive)"}
{"smiles": "CCOC(=O)c1ccc(S(=O)(=O)Nc2ccc3cn[nH]c3c2)cc1", "inhibition": "24.1% (inactive)"}
{"smiles": "Cc1cc(C)c(S(=O)(=O)Nc2cccc(S(=O)(=O)NC3=NCCC3)c2)c(C)c1", "inhibition": "-4.4% (inactive)"}
{"smiles": "CCOP(=O)(CC(C(C)=O)C(O)c1ccccc1)OCC", "note": "(centres undefined)", "inhibition": "11.7% (inactive)"}
{"smiles": "COc1ccccc1C(=O)NNC(=O)c1ccccc1F", "inhibition": "-3.9% (inactive)"}
{"smiles": "O=C(c1ccccc1)c1cccc(NC(=O)c2ccc(Br)o2)c1", "inhibition": "6.2% (inactive)"}
{"smiles": "CC(=O)C1=C(C)OC(N)=C(C#N)C1c1cccnc1", "note": "(centres undefined)", "inhibition": "42.6% (inactive)"}
{"smiles": "CCOC(=O)C1=C(CSc2nc(CC)c(C)cc2C#N)OC(N)=C(C#N)C1c1ccc(OC)cc1", "note": "(centres undefined)", "inhibition": "52.3% (active)"}
{"smiles": "COc1ccc(OC)c2c1CCC2=O", "inhibition": "-2.6% (inactive)"}
{"smiles": "CC(=O)Cc1cc(O)c2ccccc2c1OC(=O)c1ccccc1", "inhibition": "68.6% (active)"}
{"smiles": "CCOC(=O)CSc1nc2c(c(=O)[nH]c(=O)n2C)n1CCCc1ccccc1", "inhibition": "2.2% (inactive)"}
{"smiles": "COc1ccc(N=c2sc3ccccc3n2C)cc1", "inhibition": "0.4% (inactive)"}
{"smiles": "COCCn1c(Cc2ccccc2)nnc1SCC(=O)NC(C)(C)C", "inhibition": "-1.6% (inactive)"}
{"smiles": "COc1ccc(NC(=O)c2cc3c(=O)n4ccccc4nc3n2C)c(OC)c1", "inhibition": "6.3% (inactive)"}
{"smiles": "CCOc1cc(N2CCOCC2)c(OCC)cc1NC(=O)CN1CCCC1", "inhibition": "20.8% (inactive)"}
{"smiles": "COc1cccc(C(=O)Nc2cccc(-c3ccc4nncn4n3)c2)c1OC", "inhibition": "-2.3% (inactive)"}
{"smiles": "Nc1n[nH]c(-c2ccccc2[N+](=O)[O-])n1", "inhibition": "-2.3% (inactive)"}
{"smiles": "O=C(COc1cccc2c1CCN(Cc1ccc(Cl)cc1)C2=O)N1CCOCC1", "inhibition": "-2.4% (inactive)"}
{"smiles": "C=CCN(CC=C)C(=S)Nc1ccc2nsnc2c1", "inhibition": "55.3% (active)"}
{"smiles": "COC(=O)c1c(N)n(-c2ccc(N3CCOCC3)cc2)c2nc3ccccc3nc12", "inhibition": "20% (inactive)"}
{"smiles": "C=CCc1cc(/C=N/NC(=O)CSc2nnc(CCCc3ccc(OC)cc3)o2)cc(OC)c1O", "inhibition": "-3.4% (inactive)"}
{"smiles": "CC1(C)CC2CC(C)(CN2Cc2c(O)ccc3ccccc23)C1", "note": "(centres undefined)", "inhibition": "66.3% (active)"}
{"smiles": "O=C(Cc1ccccc1F)NCC(c1ccco1)N1CCCCC1", "note": "(centres undefined)", "inhibition": "-5.8% (inactive)"}
{"smiles": "O=C(CCc1ccccc1)NNC(=O)C1CCCCC1", "inhibition": "-4.6% (inactive)"}
{"smiles": "Clc1ccc(/C=N/c2c(-c3ccc(Cl)cc3)nc3n2CCS3)cc1", "inhibition": "0.3% (inactive)"}
{"smiles": "CCN=c1scc(-c2ccco2)n1/N=C/c1ccc(O)cc1", "inhibition": "-22.4% (inactive)"}
{"smiles": "COc1cc2c(cc1NCc1ccccn1)oc1ccccc12", "inhibition": "56.9% (active)"}
{"smiles": "COc1ccc2c(c1)C(C1C(=O)CCCC1=O)c1ccccc1O2", "note": "(centres undefined)", "inhibition": "2.9% (inactive)"}
{"smiles": "O=C(NCc1ccc(Cl)cc1)c1ccc(-c2ccccc2C(F)(F)F)o1", "inhibition": "2.3% (inactive)"}
{"smiles": "CCOc1ccccc1OCCNC1CCCC1", "inhibition": "-5% (inactive)"}
{"smiles": "N#Cc1ccsc1NC(=O)CN1CCN(c2ccccc2)CC1", "inhibition": "7.6% (inactive)"}
{"smiles": "O=C(c1cc2ccccc2o1)N1CCCC1", "inhibition": "-0.3% (inactive)"}
{"smiles": "O=C(CN1CC(=O)Oc2ccccc21)OCC(=O)c1ccccc1", "inhibition": "11.2% (inactive)"}
{"smiles": "Cc1cc(C)nc(NC(=O)c2cc(Br)ccc2Cl)n1", "inhibition": "-2.5% (inactive)"}
{"smiles": "CN1CCN(CC(C)(C)NS(=O)(=O)c2ccc(Cl)cc2)CC1", "inhibition": "3.4% (inactive)"}
{"smiles": "CC12CC(NC(=O)N1c1cccc(C(=O)N3CCN(c4ccccn4)CC3)c1)c1ccccc1O2", "note": "(centres undefined)", "inhibition": "-3.4% (inactive)"}
{"smiles": "CCC(CC)c1nnc(NC(=O)c2ccco2)s1", "inhibition": "8.5% (inactive)"}
{"smiles": "NC(=O)C1CCN(C(=O)CSc2nc3ccccc3[nH]2)CC1", "inhibition": "2.1% (inactive)"}
{"smiles": "CCOC(=O)Nc1sc2c(c1C(N)=O)CCC(C)C2", "note": "(centres undefined)", "inhibition": "-7.3% (inactive)"}
{"smiles": "CCOc1cc(N2CCOCC2)c(OCC)cc1NC(=O)CCC1CCCC1", "inhibition": "17.2% (inactive)"}
{"smiles": "Cc1ccc(O)c(N=CC2=C(O)c3ccccc3C2=O)c1", "inhibition": "15.3% (inactive)"}
{"smiles": "COc1ccc(CC(=O)OC(C)CN2CCOCC2)cc1", "note": "(centres undefined)", "inhibition": "-1.4% (inactive)"}
{"smiles": "CCc1ccc(NC(=O)NCCN2CCc3ccccc3C2)cc1", "inhibition": "-6.5% (inactive)"}
{"smiles": "O=C(CCN1CCCCC1)c1ccc2c(c1)OCCO2", "inhibition": "43% (inactive)"}
{"smiles": "CCOC(=O)C1=C(c2ccccc2)OC(N)=C(C#N)C1c1cccnc1", "note": "(centres undefined)", "inhibition": "11.6% (inactive)"}
{"smiles": "O=C(O)COc1ccc(/C=N/n2cnc3scc(-c4cccs4)c3c2=O)cc1", "inhibition": "-8.8% (inactive)"}
{"smiles": "CC1CCN(c2cc(N(C)CCO)c([N+](=O)[O-])c3nonc23)CC1", "inhibition": "50.7% (active)"}
{"smiles": "c1ccc(-c2cc(-c3nc4ccccc4[nH]3)c3ccccc3n2)cc1", "inhibition": "12.1% (inactive)"}
{"smiles": "COCCn1c(N)c(C(=O)OCc2ccccc2)c2nc3ccccc3nc21", "inhibition": "49.4% (inactive)"}
{"smiles": "C=CCn1c(NC(=O)c2ccccc2Cl)c(C#N)c2nc3ccccc3nc21", "inhibition": "54.5% (active)"}
{"smiles": "O=C(C/C=N/OCc1ccc(Cl)cc1)c1cnc(-c2ccccc2)s1", "inhibition": "13.5% (inactive)"}
{"smiles": "COc1ccc(Cl)cc1CSc1n[nH]c(C)n1", "inhibition": "8.9% (inactive)"}
{"smiles": "CCOC(=O)C1=C(c2ccccc2)NC(SCC(=O)Nc2cccc(C)c2)=C(C#N)C1c1ccco1", "note": "(centres undefined)", "inhibition": "15.6% (inactive)"}
{"smiles": "COc1ccc(C2CC2/C(=N/OC(=O)c2cccs2)c2ccccc2)cc1", "note": "(centres undefined)", "inhibition": "4.3% (inactive)"}
{"smiles": "COc1ccc(C=C2C(=O)c3ccccc3C2=O)cc1O", "inhibition": "60.8% (active)"}
{"smiles": "Cc1ccc(OCc2n[nH]c(=S)n2N)cc1C", "inhibition": "9.3% (inactive)"}
{"smiles": "CC1=C(n2nnc([N+](=O)[O-])n2)C(c2cccnc2)C(C#N)=C(N)O1", "note": "(centres undefined)", "inhibition": "59.9% (active)"}
{"smiles": "O=[N+]([O-])c1cc2oc3c(c2c(C=NCc2ccncc2)c1O)CCCC3", "inhibition": "52.5% (active)"}
{"smiles": "COc1ccc2nc(NC(=O)Nc3ccccc3)sc2c1", "inhibition": "15.5% (inactive)"}
{"smiles": "Oc1ccc2ccccc2c1C=Nc1ccc(Cl)cn1", "inhibition": "75.2% (active)"}
{"smiles": "Nc1nc(SCC(=O)NCCO)nc2sc3c(c12)CCCC3", "inhibition": "5.1% (inactive)"}
{"smiles": "Oc1ccc(N=Cc2ccc(-c3cccs3)s2)cc1", "inhibition": "55.3% (active)"}
{"smiles": "Oc1ccccc1NCC(O)Cn1ccc2ccccc21", "note": "(centres undefined)", "inhibition": "55.3% (active)"}
{"smiles": "O=S(=O)(NC1CC2CCC1C2)c1ccc2c(c1)OCCO2", "note": "(centres undefined)", "inhibition": "3.1% (inactive)"}
{"smiles": "COC(=O)Nc1cccn(Cc2c(Cl)cccc2Cl)c1=O", "inhibition": "58.7% (active)"}
{"smiles": "O=C(CCOc1ccccc1)Nc1cccc([N+](=O)[O-])c1", "inhibition": "-0.7% (inactive)"}
{"smiles": "C=CCc1cccc(C=Nc2cc(Br)ccc2O)c1O", "inhibition": "57% (active)"}
{"smiles": "Cc1cc(O)ccc1Nc1nc(-c2sc(N)nc2C)cs1", "inhibition": "2% (inactive)"}
{"smiles": "COc1ccc(C=Nc2ccc3[nH]ncc3c2)c(O)c1", "inhibition": "59.8% (active)"}
